Measurements published in the supplement of paper PMC6555819.

Tests used:
Assay in all cases: PBM binding z-score (relative to random genomic background probes); higher = stronger binding; sequences stand for … in GC…GCGATTGACAGCGTAGAATGAAGG
[1] = tested on: RARb homodimer (NR concentration 270 nM)
Method in brief: (§1)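 Binding buffer was PBS pH 7.4 with 2% milk, 0.02% Triton X-100, 1 mM DTT, 0.2 mg/mL BSA and 0.4 mg/ml salmon testes DNA. In it, ligand-free nuclear receptor dimers were incubated 1 h on custom Agilent 4×180K protein-binding microarrays carrying double-stranded probes. Antibodies against each partner (one per run) detected binding, and z-scores were calculated against random background probes after regression normalization of scanned fluorescence.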

[2] = tested on: RARg:RXRa (NR concentration 270 nM, RXRa partner concentration 90 nM)
Method in brief: as §1

[3] = tested on: RARg homodimer (NR concentration 270 nM)
Method in brief: as §1

[4] = tested on: RXRa DBDmut IVT, anti-RXR (DBD mutation: RXRa K156A/R161A, NR concentration 90 nM)
Method in brief: as §1

[5] = tested on: RXRa homodimer (NR concentration 180 nM)
Method in brief: as §1

[6] = tested on: THRa:RXRa (NR concentration 90 nM, RXRa partner concentration 90 nM)
Method in brief: as §1

[7] = tested on: THRa homodimer (NR concentration 90 nM)
Method in brief: as §1

[8] = tested on: VDR homodimer (NR concentration 270 nM)
Method in brief: as §1

Row | Sequence | PBM binding z-score [1] | PBM binding z-score [2] | PBM binding z-score [3] | PBM binding z-score [4] | PBM binding z-score [5] | PBM binding z-score [6] | PBM binding z-score [7] | PBM binding z-score [8]
1 | AGTCAAAGTTCAGGACGAGGTAACGTAAAGCACG | 3.25 | 4.81 | 4.53 | 2.83 | 2.9 | 3.87 | 1.81 | 2.08
2 | ATCTCTAGGTAACAAGTTCAGTGAGAGAGAGGAC | 1.86 | 1.4 | 1.54 | 0.761 | 0.903 | 1.49 | 0.878 | 2.81
3 | ATCGAAAGGTCGTGAGTTGAGTATACAGAAAGGC | 2.4 | 4.08 | 3.7 | 1.49 | 4.88 | 2.32 | 0.26 | 1.49
4 | TAGCCTAGATCATTCAGGGGCCAGTATAGAAAGC | 0.182 | 0.658 | 0.249 | -0.277 | 0.341 | 0.0485 | -0.624 | -0.00416
5 | GCTAGTTGGTCAGTAAAAGCTCACACACCGGTCG | 0.375 | -0.0691 | 0.0188 | 0.421 | -0.0351 | -0.374 | -0.166 | -0.217
6 | TCAGACAGGTGGAGGTAACTCAGGTACGCAGTCG | 0.41 | -0.00603 | -0.245 | 0.723 | 0.574 | 1.48 | 0.639 | -0.21
7 | ACTAGTTGGTCAGCTGAGGTCACACAGAATTCGG | 4.54 | 4.18 | 4.44 | 1.41 | 4.19 | 5.12 | 5.11 | 3.47
8 | GCTACTAGTTGAAAGGGCAACCGAATGATTCTCG | 2.01 | 1.33 | 1.35 | 0.375 | 1.33 | 0.651 | -0.134 | 0.214
9 | CCTACTGGACCATTCAGAGGTCATTGATCATATG | 4.13 | 3.53 | 2.94 | 1.51 | 3.99 | 3.04 | 2.32 | 4
10 | AGAATGATGTTAAGATCAGGGAAACAGAATACAT | -0.787 | 0.187 | 0.295 | -0.58 | 0.00873 | -0.153 | -0.703 | -0.555
11 | CCTACTTGGTCAGGAGGTCACACACCGGATATGA | 4.48 | 4.98 | 4.1 | 0.751 | 5.02 | 3.59 | 2.33 | 2.54
12 | CGTCCAAGGTCAAGGGTCAGTGAAGAGATGACGG | 5.05 | 7.4 | 7.41 | 3.29 | 8.75 | 4.58 | 2.82 | 3.3
13 | CCTGCTAGGTCATGGTCAGTTAATCTACAGTATG | 3.11 | 4.04 | 5.07 | 2.12 | 3.12 | 3.23 | 1.57 | 0.435
14 | TGAATGAGGTTATAAGATCAGGCAACGTTGCAAA | 0.151 | 1.57 | 0.908 | 0.405 | 2.11 | 1.85 | 0.127 | 0.105
15 | AGTCAAAGTTCATCTAGCTAACGTAAGATATGCT | 3.76 | 5.27 | 6 | 4.58 | 4.7 | 1.67 | -0.302 | 4.9
16 | CAGCCTAGGTCAGGGCCAGCATAGGAGGAACGTT | 2.41 | 2.93 | 3.78 | -0.352 | 1.57 | 1.95 | 0.423 | -0.327
17 | AGATTGAGGTTAAGATCAGGGAAACAGAATACAT | 1.42 | 2.1 | 1.78 | 1.36 | 2.48 | 2.7 | 1.12 | 0.928
18 | TGTCAAAGTTCAAAGGCAACGTAAGTATCCACAC | 3.66 | 5.59 | 5.84 | 4.29 | 5.06 | 2.12 | -0.708 | 4.02
19 | CCAGACAGATGAGAAGGTAACTCAGCCTCGATTA | -0.0918 | 0.0576 | 0.416 | 0.092 | 0.0859 | 0.0683 | 0.259 | 0.296

Row | Sequence | PBM binding z-score [1] | PBM binding z-score [2] | PBM binding z-score [3] | PBM binding z-score [4] | PBM binding z-score [5] | PBM binding z-score [6] | PBM binding z-score [7] | PBM binding z-score [8]
20 | CTACCAAGGTGAACAAGGTCGTCGATTACTATTC | 2.3 | 2.1 | 1.77 | 1.08 | 2.25 | 3.64 | 1.9 | 1.44
21 | TCGATTAGTTGAAGGGCAACCGACGAGTCCGTTT | 1.04 | 0.11 | 0.294 | 1.01 | 0.397 | -0.146 | -0.591 | 0.943
22 | TTACCAAGGTGAGCTGAGATCGTTGATCCAACTC | -0.439 | -0.0165 | 0.151 | -1.09 | -0.0334 | 1.1 | -0.431 | -0.976
23 | CCTACCAGGCCAGGGTCACTCAAGCATTTCGCTT | 2.84 | 3.13 | 2.44 | -0.231 | 3.18 | 2.98 | 1.56 | 1.29
24 | ATACCAAGGTGATCGTGAGGTCGGTGATACTAAC | 1.4 | 1.58 | 0.586 | -0.0984 | 0.701 | 2.63 | 1.81 | 0.911
25 | CCTACTGGGACAAGGTCATTGATCAGTCAAAGCA | 3.22 | 4 | 3.34 | 1.7 | 3.71 | 3.47 | 2.27 | 3.29
26 | AGAATGAGGTTATTAAGATCAGGGTATTGCGGTC | 0.948 | 1.09 | 0.753 | 1.79 | 1.62 | 2.17 | 0.854 | 1.29
27 | CCTCGGAGGACAGTAGGTCAGAGCTGTCCGCTTT | 2.39 | 2.09 | 2.06 | 0.0907 | 0.614 | 1.43 | -0.152 | -0.282
28 | CCTATTAGATGACCATAAGGGCAACCGAAGCTCG | 1.98 | 1.02 | 1.2 | 0.541 | 0.88 | 1.69 | 1.19 | 0.819
29 | AGACTGAGGTTAAGATCAGGGAAACAGAATACAT | 0.774 | 2.09 | 1.38 | 0.593 | 2.21 | 2.35 | 0.489 | 0.3
30 | CTCGAAAGGTCGTGCTCAGGTGAGTATTCCAAAC | 3.11 | 5.04 | 3.61 | 2.25 | 4.55 | 4.04 | 1.31 | 0.806
31 | CCTCGGAGCACAGAAGGTCAGAGCTGTCCGCTTT | 3.08 | 2.63 | 2.37 | 0.0874 | 2.3 | 3.13 | -0.478 | -0.376
32 | TCTAGTTGGTCACGGAGGTCAGACACGACGGGTA | 3.9 | 3.72 | 3.75 | 1 | 3.4 | 2.79 | 1.39 | 1.56
33 | CCGACTGGGGCAGAGAGGTTACCATACCATCCGG | 1.54 | 1.33 | 1.2 | -0.642 | 1.23 | 1.02 | -0.309 | 0.35
34 | TCATATAGGTAATACCGGTGAAAGTCGGCATCTA | -0.00712 | 0.24 | 0.212 | 1.35 | 0.935 | 0.246 | 0.113 | -0.092
35 | CGTCCAAGCTCAAAGGTCAGTGAAGAGATGACGG | 4.4 | 4.58 | 5.11 | 0.306 | 4.05 | 2.33 | 0.0443 | 0.215
36 | GGAACGAGGGCAAGTTAATAGCAGAGTTTGATGG | 1.35 | 1.46 | 2.01 | 2.29 | 0.717 | 1.2 | -0.0334 | 1.6
37 | ATACCAAGGTGAGCGTGAGGTCGTTGATACTAAC | 2 | 2.92 | 1.6 | 0.221 | 2.01 | 3.8 | 2.51 | 2.3
38 | CCAGACGGGTGAGAAGGTAACTCAGCCTCGATTA | -0.188 | 0.0516 | 0.0574 | -0.845 | 0.0255 | -0.158 | -0.508 | -0.29

Row | Sequence | PBM binding z-score [1] | PBM binding z-score [2] | PBM binding z-score [3] | PBM binding z-score [4] | PBM binding z-score [5] | PBM binding z-score [6] | PBM binding z-score [7] | PBM binding z-score [8]
39 | TCATATAGGGAATACAGGTGAAAGTCGGCATCTA | 0.795 | 0.472 | 0.506 | 1.68 | 1.24 | 0.864 | 0.624 | 0.435
40 | CGTCCAAGGTCCTAGGAGGTCAGTGAAGACAGAT | 2.93 | 2.53 | 2.38 | 0.216 | 2.14 | 4.08 | 0.834 | 1.06
41 | ATCGAAAGGTCGGCGAGGTGAGTATACACCGTTT | 2.95 | 3.69 | 3.91 | 0.785 | 3.86 | 3.29 | 0.709 | 0.535
42 | ATTTGTAGGTTAGCTGGGGTCATTCAGACTAGGC | 4.03 | 4.33 | 2.95 | 2.56 | 5.57 | 5.34 | 3.84 | 4.65
43 | TCTAGTTGGTCAAAAGTCACACACTCGAAATGCG | 1.01 | 1.34 | 1.06 | 1.33 | 1.55 | 0.553 | 0.457 | 0.578
44 | GCTGTTAGGTCAGGTTGGTCAGCTAACGGGTACG | 3.34 | 3.03 | 4.11 | 0.92 | 1.42 | 2.84 | 1.69 | 0.688
45 | CCTTACGGGTCACTCCAGGTTACAGCATCGGAGT | 3.31 | 4.27 | 4.33 | 1.46 | 4.26 | 5.28 | 0.933 | 1.56
46 | GCTAGCAGGCCATTTGGGACACTCAATGACGGGC | -0.366 | -0.267 | 0.308 | -0.237 | -0.122 | 0.63 | -0.00643 | -0.65
47 | TCTGCTAGGTCAGTTTGTCAGCTAACGAGCTGCC | 1.74 | 1.84 | 2.44 | 0.8 | 0.666 | 0.996 | 0.0715 | -0.975
48 | CGAACGAGGGCATTAGTTGATAGCAAATGCCGAT | 0.501 | 0.774 | 1.37 | 2.96 | 0.438 | 0.5 | -0.321 | 1.64
49 | TTACCAAGGCGAGCTGAGGTCGTTGATCCAACTC | 0.643 | 0.197 | -0.299 | 0.038 | 0.626 | 3.13 | 1.16 | 1.49
50 | ATCTCTAGGTAAGACTCAGTTCAGTGGAGAACGC | 0.868 | 0.285 | 0.403 | 0.304 | 0.0842 | 0.884 | 0.583 | 1.57
51 | CGTCCAAGGTCAAAGGTCGGTGAAGAGATGACGG | 4.52 | 7.18 | 6.2 | 3.85 | 8.84 | 4.24 | 2.17 | 2.78
52 | GCGACTGGGGCATCAGCAGGTTACGATAACTTAA | 0.928 | 0.837 | 0.545 | -0.13 | 0.313 | 0.816 | -0.273 | -0.435
53 | CCGACTGGGGCATAAAGTTACCATAAGCCAGCCC | -0.229 | -0.0793 | 0.0317 | 0.0675 | 0.0317 | -0.417 | -0.689 | -0.27
54 | GCCACTGGGGCATCAGCAGGTTACCATAACTTAA | 0.865 | 0.714 | 0.439 | -0.45 | 0.212 | 0.803 | -0.0926 | -0.602
55 | TAGCCTAGGTCATCCGGGCCAGTATAGTGTCGGC | 3.17 | 4.1 | 4.53 | 1.24 | 2.96 | 3.16 | 1.16 | 1.42
56 | ACTATTAGTTGACTTAGGGCAAGCGATACGACGC | 0.617 | 0.671 | 0.684 | 0.657 | 0.682 | 0.91 | -0.0225 | 0.0582
